Assay outcomes (PubChem)
KB-3-1 tox – KB-3-1 parental cell cytotoxicity | actives 1.4% (n = 400,000) | AID 1347075 | Potency, µM (highest dose often 46.1 µM), actives largely listed as cytotoxic | KB-3-1 viability, CellTiter-Glo ATP luminescence, 72 h; also: nearly all actives have a fitted effect of over 60% in size
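Luminescent ATP read-out (CellTiter-Glo) measures survival of drug-naive KB-3-1 cells after 72 h compound exposure at 37 °C. Titration series was screened from lowest to highest concentration, with DMSO vehicle plates as background controls.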
KB-V1 cytotox – KB-V1 MDR subline cytotoxicity | Potency, µM (top dose mostly 46.1 µM), actives largely listed as cytotoxic | actives 3.4% (n = 400,000) | KB-V1 MDR cells viability, CellTiter-Glo, 72 h; also: nearly all actives have a fitted effect of over 60% in size
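Readout: CellTiter-Glo luminescence, 10 min after addition. Cells: KB-V1 MDR subline, 72 h at 37 degrees C with compound. Analysis: corrected, normalized data fitted to concentration-effect curves.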
ATXN2 expr inh – reduces ATXN2 reporter expression in HEK-293 cells; HEK-293 ATXN2-luciferase reporter, luminescence, 24 h; Potency, µM (top dose mostly 57 µM), hits mostly inhibitors; actives 0.72% (n = 360,000); AID 1745845; also: nearly all actives have a fitted effect of over 55% in size
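ATXN2-luciferase reporter cells (luciferase flanked by upstream and downstream ATXN2 gene portions) were treated 24 h at 37 °C with compounds at up to 57 uM. SteadyGlo luminescence gave expression; GF-AFC fluorescence gave viability.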
ATXN viability – reduces viability in counter-screen for ATXN expression inhibitors; S2 cells (HEK-293 line with an ATXN2-luciferase reporter) viability, CellTiter-Fluor protease fluorescence, 24 h; Potency, µM (series often up to 56.7 µM), most hits filed as cytotoxic; actives 0.49% (n = 400,000); AID 651635; also: nearly all actives have a fitted effect of over 40% in size
HT1080NT lethal – kills 2HG-producing HT-1080-NT fibrosarcoma cells. HT-1080-NT fibrosarcoma viability, CellTiter-Glo ATP luminescence, 48 h. Potency, µM (highest dose often 46.1 µM), most hits filed as cytotoxic. actives 1.6% (n = 360,000);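 also: NT is the 2HG producing partner of a matched IDH1 knockdown line; nearly all actives have a fitted effect of over 55% in size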
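HT-1080-NT fibrosarcoma cells (2HG-overproducing), 750 cells/well in RPMI with 5% FBS, dosed after 2 h and incubated 48 h at 37C. CellTiter-Glo luminescence normalized to DMSO and no-cell wells; concentration-response curves fitted and classed.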
HT1080 IDH1KD tx – kills HT-1080 cells with IDH1 knockdown. HT-1080 IDH1 knockdown viability, ATP luminescence, 48 h. Potency, µM (series often up to 46.1 µM), usual class: cytotoxic. actives 2% (n = 360,000)
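Knockdown cells (IDH1KD HT-1080) received compounds 2 h after plating at 750 cells/well and were kept 48 h at 37 °C in 5% FBS RPMI. A CellTiter-Glo luminescence read gave % activity for curve fitting.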
Numbers stand for hits; n = inactive; u = inconclusive; x = not tested or not shown. Compounds with a hit are over-represented: about 6.2% of the library has one in this group of screens. Calls follow the shape of the dose curve; as a rule, active = well fitted curve in the direction sought with a large enough effect; inconclusive = small, poorly fitted or top-dose-only effect, or another doubt; inactive = no such curve, though single readings can be large; an effect the other way counts as inactive or inconclusive.

SMILES	KB-3-1 tox	KB-V1 cytotox	ATXN2 expr inh	ATXN viability	HT1080NT lethal	HT1080 IDH1KD tx
COc1ccc(NC(=O)CC2C(=O)N(c3ccccc3)C(=O)N2CCc2cccs2)cc1 (centres undefined)	n	n	n	n	n	n
C#CCn1cc[n+](CC(=O)N(C)C)c1	n	n	n	n	n	n
CCOC(=O)N1CCN(C(=O)CN2C(=O)NC(C)(c3ccc4ccccc4c3)C2=O)CC1 (centres undefined)	n	n	x	n	n	n
Cc1ccc(-n2nc3c(N4CCC(C(=O)NCCc5cccs5)CC4)nnc(C)c3c2C)cc1	n	n	u	u	u	16µM
Cc1nc(N2CCN(Cc3ccc4c(c3)OCO4)CC2)nc2c1C(=O)CC(c1ccco1)C2 (centres undefined)	u	u	n	n	n	n
O=C(OCc1cn(Cc2ccccc2)nn1)c1ccccc1	n	n	n	n	n	n
Cc1sc(NC(=S)NC(=O)CCc2ccccc2)c(C(N)=O)c1C	0.184µM	u	n	u	0.164µM	u
Cc1ccc(C2Oc3ccccc3C3=C2C(c2cccs2)n2ncnc2N3)cc1 (centres undefined)	9.2µM	n	n	n	20.6µM	u
COc1ccccc1NC(=O)CSc1nc(C)c2c(c1C#N)CCCC2	n	7.3µM	n	n	n	n
COc1ccc(OC)c(NS(=O)(=O)c2ccc3[nH]c(=O)[nH]c3c2)c1	u	n	x	n	n	n
COc1cc(C(=O)N/N=C/c2ccsc2C)cc(OC)c1OC	0.65µM	0.58µM	n	n	0.92µM	0.58µM
COCCCn1c(=N)c(C(=O)NC2CCCC2)cc2c(=O)n3ccccc3nc21	n	n	n	x	x	x
Cc1ccc(CNC(=O)c2cc(S(=O)(=O)N3CCOCC3)cn2C)cc1	n	n	n	n	n	n
O=[N+]([O-])c1ccc(N2CCN(Cc3ccccc3)CC2)c2c1no[n+]2[O-]	2.1µM	6.5µM	x	3.5µM	23µM	15µM
Cc1ccnc(NC(=S)N2CCN(c3cccc([N+](=O)[O-])c3)CC2)c1	n	n	x	x	x	x
Cc1ccc(C)c(S(=O)(=O)C(C#N)c2nc3ccccc3nc2N2CC(C)OC(C)C2)c1 (centres undefined)	18µM	u	n	n	u	u
O=C(c1ccc(Cl)c(S(=O)(=O)N2CCc3ccccc32)c1)N1CCN(c2ccccc2O)CC1	n	18µM	u	u	n	u
COC(=O)c1ccccc1NC(=O)CSc1nnc2cc(C)c3cc(C)cc(C)c3n12	n	n	n	u	x	x
Cc1c(C(=O)OCCOc2ccccc2)[nH]c2c1C(=O)CC(c1ccc(C(C)(C)C)cc1)C2 (centres undefined)	n	n	n	n	x	x
COc1cccc(CNC(=O)c2cc3oc4ccccc4c3n2C)c1OC	u	6.51µM	n	n	u	u
CC1(C)Cc2c(sc3nnn(Cc4ccc(Cl)cc4)c(=O)c23)CO1	u	6.5µM	n	n	n	n
O=C(N/N=C/c1cccc([N+](=O)[O-])c1)c1cccc2cc[nH]c12	n	n	n	n	n	n
COC(=O)c1cccc(-c2cc(Cl)c3c(c2)CC(CNC(=O)c2cccnc2)O3)c1 (centres undefined)	x	x	x	n	x	x
O=C(/C=C/c1cccc([N+](=O)[O-])c1)c1cccs1	u	u	u	u	10µM	16µM
CC1CCC(NC(=O)CN(C)CC(=O)Nc2ccc(F)cc2)CC1 (centres undefined)	n	23µM	n	n	n	n
SMILES	KB-3-1 tox	KB-V1 cytotox	ATXN2 expr inh	ATXN viability	HT1080NT lethal	HT1080 IDH1KD tx
O=C(c1nc2ccccc2[nH]1)c1ccccc1[N+](=O)[O-]	u	n	n	n	n	n
Cc1ccc2onc(CNC(=O)N3CCN(c4cc(Cl)ccc4C)CC3)c2c1	n	n	u	u	x	x
Cc1ccc(P(=O)(c2ccc(C)cc2)[C@@H](NC(c2ccccc2)c2ccccc2)c2ccccc2)cc1	u	21µM	u	u	15µM	16µM
CCOc1ccc(-c2cc(CCCC(=O)NCCc3ccc(SC)cc3)no2)cc1	n	n	u	u	x	x
COc1ccc2c(c1)C(C)=CC(C)(C)N2S(=O)(=O)c1ccc(C)cc1	2.1µM	2.6µM	u	u	0.92µM	0.92µM
O=C1c2cccc3c(N4CCCCC4)ccc(c23)C(=O)N1c1ccccc1O	n	n	n	x	n	n
O=C(NCc1ccccc1)C(c1ccc(C(F)(F)F)cc1)n1c(=O)c(-c2ccco2)nc2ccccc21 (centres undefined)	n	u	x	x	n	n
COc1c(C)cc(C(=O)C2CCCN(C(=O)c3ccoc3)C2)cc1C (centres undefined)	n	u	n	n	n	n
CC1CC(=O)NN=C1c1ccc(N(C)C)c([N+](=O)[O-])c1 (centres undefined)	n	u	n	n	n	n
CCOC(=O)c1[nH]c2c(c1C)C(=O)CC(c1ccco1)C2 (centres undefined)	n	n	n	u	1µM	0.92µM
c1ccc2c(c1)c1ccccc1n1c(-c3ccc4c(c3)OCO4)nnc21	u	21µM	u	n	n	n
C/C(=N\NC(=O)c1nnn(-c2nonc2N)c1CN(C)c1ccccc1)c1ccccn1	5.8µM	u	x	u	u	u
COC(=O)c1c(NC(=O)CN2C(=O)NC3(CCCCC3C)C2=O)sc2c1CCC2 (centres undefined)	10µM	n	n	n	n	u
CC(=O)Nc1ccc(NC(=O)C(C)c2cccc(C(=O)c3ccccc3)c2)cc1 (centres undefined)	n	n	n	n	n	n
Cc1ccc(OCC(=O)Nc2ccc(OCc3cc(=O)n4cccc(C)c4n3)cc2)cc1C	n	n	x	x	x	x
Cc1ccc(C)c(NC(=O)C2CCN(c3cc(C)nc4c(-c5ccc(Cl)cc5)c(C)nn34)CC2)c1	n	n	n	u	x	x
COCCn1c(-c2ccc(Br)cc2)csc1=Nc1cccnc1	14.6µM	u	n	n	n	n
COc1ccc(OCCOc2ccc(S(=O)(=O)N3CCCC3)cc2[N+](=O)[O-])cc1	u	14.6µM	n	n	n	n
COC1=C(C)C(=O)C2=C(C1=O)C1C3CC4=C(C(=O)C(OC)=C(C)C4=O)C(CNC(=O)C(C)=O)N3C(C#N)C(C2)N1C (centres undefined)	0.103µM	2.31µM	u	0.15µM	18.4µM	0.082µM
